# Several values for one entry are separate records, joined by “and”; a condition that tells them apart may be missing. Equal values may be shown once. Hit rate of the full screen: of about 420,000 compounds, about 75 (0.02%) were called active. The call rests on the fitted dose curve; in most records, active means well fitted activation curve with a large enough effect; inconclusive means small, poorly fitted or top-dose-only effect; inactive means no such curve, though single readings can be large or run the other way. Shown is part of a subset that was picked to be rich in actives. A structure can be active in one record and inactive in another.
# Experiment: qHTS for Inducers of the Endoplasmic Reticulum Stress Response (ERSR) in Human Glioma: qHTS; further: nearly all actives have a fitted effect of over 35% in size; on activation: % of control where 0% means no effect
# Settings: U87-MG GRP78 promoter luciferase reporter, 16 h; activation: active compounds read high
# Method in brief: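 ERSR induction read as luciferase luminescence (Bright-Glo, 10 min at room temperature) in stably transfected human U87-MG glioma cells exposed to compounds for 16 h, using GRP78 as sensor.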
# Potency means the concentration at half of the fitted maximal effect.
SMILES,activation,Potency
COc1ccc(/C=C/NC(=O)Cc2ccc(OC)c(OC)c2)cc1,0.885% (inactive) and -3.87% (inactive),
COc1cc(=O)n2c(c1C(=O)NCc1ccco1)CCN(Cc1ccccc1)CC2,-4.45% (inactive),
COc1cc([C@@H]2c3cc4c(cc3[C@@H](O[C@@H]3O[C@@H]5CO[C@@H](C)O[C@H]5[C@H](O)[C@H]3O)[C@H]3COC(=O)[C@H]23)OCO4)cc(OC)c1OP(=O)(O)O,-3.95% (inactive),
O=c1cc(-c2ccc(O)c(O)c2)oc2cccc(O)c12,-2.34% (inactive),
N#C/C(=C\c1ccc(O)c(O)c1)C(N)=O,-0.645% (inactive) and -1.72% (inactive),
O=C1OCCC=C1[C@@H](O)CCc1ccccc1,3.05% (inactive),
N#C/C(=C\c1ccc(O)c(O)c1)C(=O)NCc1ccccc1,7.31% (inactive) and 13.4% (inactive) and 3.72% (inactive),25.1 µM (active)
CC(=O)OC[C@H]1O[C@@H](O[C@H]2[C@H](O)[C@@H](OC(=O)c3ccccc3C(=O)O)[C@H](O)O[C@@H]2COC(C)=O)[C@H](O)[C@@H](OC(=O)c2ccccc2C(=O)O)[C@@H]1O,-0.805% (inactive),
CN(C)c1ccc(/C=C/c2sc3ccccc3[n+]2C)cc1,-8.55% (inactive),
Cc1oc(-c2cccc(NC(=O)c3ccccc3)c2)nc1CNC(=O)c1cnc2ccccn2c1=O,-3.8% (inactive),
CC(=O)Oc1c2c(c3c(c1CC=C(C)C)O[C@@]14C(=CC5CC1C(C)(C)OC4(C/C=C(\C)C(=O)O)C5=O)C3=O)OC(C)(CCC=C(C)C)C=C2 (some centres not stated),-12.4% (inactive),
O=C1NC(CC(=O)N2CCC(n3c(C4CCC4)nc4cccnc43)CC2)c2ccccc21 (configuration not stated),-7.83% (inactive),
COc1c(O)c2c(=O)cc(OC)c3c4c(OC)cc(=O)c5c(O)c(OC)c6c(c(c1C[C@@](C)(O)[C@H]6C(C)=O)c23)c54,-6.89% (inactive),
Cc1c(C(=O)NCC2CCCN(C)C2)cnn1-c1nccc(-c2ccco2)n1 (configuration not stated),-1.59% (inactive),
C=C1C(=O)C23C(O)C1CCC2[C@]12COC3(O)C(O)C1C(C)(C)CC[C@H]2O (some centres not stated),-12.5% (inactive),
O=C(C(=O)N1CCOc2ccc(CN3CCN(Cc4ccccn4)CC3)cc2C1)c1ccccc1,-4.17% (inactive),
C[C@@H](c1ccccc1)N1C(=O)[C@H]2[C@H]3[C@H](O)[C@H](O)C/C(=N/OC[C@@H](O)COCc4ccco4)[C@@H]3CC[C@@H]2C1=O,-4.31% (inactive),
COc1ccnc(C[S@@](=O)[C@@H]2Nc3ccc(OC(F)F)cc3N2)c1OC,-1.51% (inactive),
COC(=O)C1CCCCN1Cc1ccc2c(c1)CN(Cc1cc(OC)c3c(c1)OCO3)CCO2 (configuration not stated),0.195% (inactive),
COc1ccccc1-c1ccc(C(=O)N(C)C(C)c2ccon2)c(N2CCN(c3ccccc3F)CC2)n1 (configuration not stated),-4.71% (inactive),
C=CCC1CCC(=O)N2CCCC12 (configuration not stated),-2.78% (inactive),
